Key:
Test in all cases: DAPPL (digital affinity profiling via proximity ligation, sequencing); 10 mM Tris-HCl pH 7.5, 50 mM NaCl, 1 mM DTT, 4% glycerol, room temperature, 30 min; GST-TFs on glutathione beads, 16-mer random dsDNA library, 0.1% formaldehyde crosslink after washing; high values mean tight binding
Conditions in all cases: protein: recombinant; tags: N-terminal GST; dsDNA, one strand shown
ERF = molecular target: T1, ERF (Homo sapiens, UniProt P50548 1-548)
T1 sequence: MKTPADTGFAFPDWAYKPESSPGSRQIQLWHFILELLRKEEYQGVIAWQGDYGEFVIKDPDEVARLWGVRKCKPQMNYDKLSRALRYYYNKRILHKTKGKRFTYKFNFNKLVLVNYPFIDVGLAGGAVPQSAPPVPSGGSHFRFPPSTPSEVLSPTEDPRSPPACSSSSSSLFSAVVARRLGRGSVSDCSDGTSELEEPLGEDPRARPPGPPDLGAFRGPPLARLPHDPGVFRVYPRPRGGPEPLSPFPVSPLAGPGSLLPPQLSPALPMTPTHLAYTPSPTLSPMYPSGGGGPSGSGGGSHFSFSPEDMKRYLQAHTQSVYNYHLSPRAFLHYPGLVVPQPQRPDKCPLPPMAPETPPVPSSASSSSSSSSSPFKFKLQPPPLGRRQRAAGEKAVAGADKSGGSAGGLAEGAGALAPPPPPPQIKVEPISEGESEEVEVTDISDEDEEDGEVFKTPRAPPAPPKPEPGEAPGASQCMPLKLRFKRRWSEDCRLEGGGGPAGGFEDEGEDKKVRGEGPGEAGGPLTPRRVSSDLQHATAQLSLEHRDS
Outline: (§1)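 GST fusions of human transcription factors were expressed in yeast and captured with glutathione beads. Once given DNA barcodes and pooled alongside a tag-only sample, they were incubated for 30 min at room temperature with 200 nmole of a random double-stranded 16-mer DNA library in Tris/NaCl/DTT/glycerol buffer, then washed, crosslinked (0.1% formaldehyde), proximity-ligated, PCR-amplified and sequenced on an Illumina NextSeq500. The binding signal of each hexamer is its read frequency for a factor divided by its frequency for the tag-only sample.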

ETV3L = molecular target: T2, ETV3L (Homo sapiens, UniProt Q6ZN32 1-361)
T2 sequence: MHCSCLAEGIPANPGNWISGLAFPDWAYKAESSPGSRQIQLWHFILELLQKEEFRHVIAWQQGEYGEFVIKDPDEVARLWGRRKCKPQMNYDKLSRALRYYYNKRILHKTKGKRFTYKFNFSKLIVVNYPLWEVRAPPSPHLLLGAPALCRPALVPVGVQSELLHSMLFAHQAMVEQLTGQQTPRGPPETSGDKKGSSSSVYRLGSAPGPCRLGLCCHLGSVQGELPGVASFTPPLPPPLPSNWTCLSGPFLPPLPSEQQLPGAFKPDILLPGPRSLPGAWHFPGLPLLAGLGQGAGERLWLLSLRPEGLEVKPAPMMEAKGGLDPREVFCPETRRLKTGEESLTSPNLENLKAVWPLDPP
Outline: as §1

ETS2 = molecular target: T3, ETS2 (Homo sapiens, UniProt P15036 1-469)
T3 sequence: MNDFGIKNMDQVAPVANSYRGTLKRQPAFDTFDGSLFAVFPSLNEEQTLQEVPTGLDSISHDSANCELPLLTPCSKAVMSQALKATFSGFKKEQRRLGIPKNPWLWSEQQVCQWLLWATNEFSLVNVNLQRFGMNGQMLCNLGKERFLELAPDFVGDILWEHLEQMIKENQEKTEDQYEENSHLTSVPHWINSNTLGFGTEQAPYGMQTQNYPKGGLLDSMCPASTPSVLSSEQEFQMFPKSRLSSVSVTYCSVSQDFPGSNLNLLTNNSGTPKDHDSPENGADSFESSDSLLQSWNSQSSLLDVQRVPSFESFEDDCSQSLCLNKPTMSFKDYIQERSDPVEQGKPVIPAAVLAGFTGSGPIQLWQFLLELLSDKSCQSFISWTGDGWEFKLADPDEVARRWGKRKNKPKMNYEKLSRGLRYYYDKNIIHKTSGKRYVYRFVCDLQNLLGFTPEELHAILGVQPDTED
Outline: as §1

SPDEF = molecular target: T4, SPDEF (Homo sapiens, UniProt O95238 1-335)
T4 sequence: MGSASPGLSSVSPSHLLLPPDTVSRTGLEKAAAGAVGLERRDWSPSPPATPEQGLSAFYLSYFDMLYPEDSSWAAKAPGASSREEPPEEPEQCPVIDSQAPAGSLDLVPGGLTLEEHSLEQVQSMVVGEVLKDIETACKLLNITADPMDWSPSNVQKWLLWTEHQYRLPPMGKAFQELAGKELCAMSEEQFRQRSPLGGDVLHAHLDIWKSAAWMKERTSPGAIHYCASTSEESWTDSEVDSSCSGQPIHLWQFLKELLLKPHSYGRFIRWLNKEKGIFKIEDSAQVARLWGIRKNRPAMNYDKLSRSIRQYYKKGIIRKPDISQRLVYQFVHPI
Outline: as §1

ETV7 = molecular target: T5, ETV7 (Homo sapiens, UniProt Q9Y603 1-341)
T5 sequence: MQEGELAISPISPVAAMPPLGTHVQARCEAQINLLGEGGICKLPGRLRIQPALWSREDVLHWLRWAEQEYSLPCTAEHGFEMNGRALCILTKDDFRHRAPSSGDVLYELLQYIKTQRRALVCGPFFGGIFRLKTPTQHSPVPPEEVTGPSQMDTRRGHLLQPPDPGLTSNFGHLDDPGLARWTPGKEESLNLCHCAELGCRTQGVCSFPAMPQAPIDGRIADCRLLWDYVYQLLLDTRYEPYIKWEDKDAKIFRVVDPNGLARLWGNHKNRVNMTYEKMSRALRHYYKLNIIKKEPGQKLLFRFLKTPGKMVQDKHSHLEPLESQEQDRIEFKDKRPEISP
Outline: as §1

ELF5 = molecular target: T6, ELF5 (Homo sapiens, UniProt Q9UKW6-2 1-255)
T6 sequence: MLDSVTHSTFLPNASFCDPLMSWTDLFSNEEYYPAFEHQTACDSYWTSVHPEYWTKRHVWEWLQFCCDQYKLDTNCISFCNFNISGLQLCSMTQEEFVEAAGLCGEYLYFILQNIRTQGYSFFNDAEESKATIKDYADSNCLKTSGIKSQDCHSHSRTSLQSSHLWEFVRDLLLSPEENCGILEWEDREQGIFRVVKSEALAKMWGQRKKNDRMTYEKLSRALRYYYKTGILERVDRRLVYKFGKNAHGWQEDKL
Outline: as §1

ETV3 = molecular target: T7, ETV3 (Homo sapiens, UniProt P41162-2 1-143)
T7 sequence: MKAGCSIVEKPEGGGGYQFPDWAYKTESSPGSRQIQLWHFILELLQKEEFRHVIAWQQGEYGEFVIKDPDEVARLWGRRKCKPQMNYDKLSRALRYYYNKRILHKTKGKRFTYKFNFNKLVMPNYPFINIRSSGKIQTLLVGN
Outline: as §1

ETV6 = ETV6 (Homo sapiens, UniProt P41212 1-452)
Outline: as §1

Sequence of ETV6 (P41212 whole entry): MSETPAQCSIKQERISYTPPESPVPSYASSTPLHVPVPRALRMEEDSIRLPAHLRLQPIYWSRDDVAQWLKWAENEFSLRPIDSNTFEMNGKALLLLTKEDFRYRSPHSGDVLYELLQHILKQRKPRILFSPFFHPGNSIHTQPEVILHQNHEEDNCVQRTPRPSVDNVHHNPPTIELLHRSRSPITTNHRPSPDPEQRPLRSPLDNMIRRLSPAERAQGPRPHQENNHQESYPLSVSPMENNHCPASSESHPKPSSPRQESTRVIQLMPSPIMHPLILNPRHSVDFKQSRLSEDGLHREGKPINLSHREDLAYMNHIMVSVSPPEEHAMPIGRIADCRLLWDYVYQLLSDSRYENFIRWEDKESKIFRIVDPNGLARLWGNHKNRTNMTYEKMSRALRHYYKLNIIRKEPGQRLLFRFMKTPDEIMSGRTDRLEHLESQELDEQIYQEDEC

Row | Sequence | binding signal (ERF) | binding signal (ETV3L) | binding signal (ETS2) | binding signal (SPDEF) | binding signal (ETV7) | binding signal (ELF5) | binding signal (ETV3) | binding signal (ETV6)
1 | TTCCTA | 1.54 fold enrichment (6-mer frequency, TF over GST control) | 1.57 fold enrichment (6-mer frequency, TF over GST control) | 1.8 fold enrichment (6-mer frequency, TF over GST control) | 1.6 fold enrichment (6-mer frequency, TF over GST control) | 1.64 fold enrichment (6-mer frequency, TF over GST control) | 2.04 fold enrichment (6-mer frequency, TF over GST control) | 1.89 fold enrichment (6-mer frequency, TF over GST control) | 1.99 fold enrichment (6-mer frequency, TF over GST control)
2 | CTCTAC | 1.45 fold enrichment (6-mer frequency, TF over GST control) | 1.66 fold enrichment (6-mer frequency, TF over GST control) | 1.48 fold enrichment (6-mer frequency, TF over GST control) | 1.54 fold enrichment (6-mer frequency, TF over GST control) | 1.28 fold enrichment (6-mer frequency, TF over GST control) | 1.52 fold enrichment (6-mer frequency, TF over GST control) | 1.51 fold enrichment (6-mer frequency, TF over GST control) | 1.43 fold enrichment (6-mer frequency, TF over GST control)
3 | TTTCAG | 1.38 fold enrichment (6-mer frequency, TF over GST control) | 1.31 fold enrichment (6-mer frequency, TF over GST control) | 1.27 fold enrichment (6-mer frequency, TF over GST control) | 1.37 fold enrichment (6-mer frequency, TF over GST control) | 1.13 fold enrichment (6-mer frequency, TF over GST control) | 1.28 fold enrichment (6-mer frequency, TF over GST control) | 1.27 fold enrichment (6-mer frequency, TF over GST control) | 1.31 fold enrichment (6-mer frequency, TF over GST control)
4 | ACTCGT | 1.25 fold enrichment (6-mer frequency, TF over GST control) | 1.26 fold enrichment (6-mer frequency, TF over GST control) | 1.27 fold enrichment (6-mer frequency, TF over GST control) | 1.14 fold enrichment (6-mer frequency, TF over GST control) | 1.26 fold enrichment (6-mer frequency, TF over GST control) | 1.24 fold enrichment (6-mer frequency, TF over GST control) | 1.21 fold enrichment (6-mer frequency, TF over GST control) | 1.16 fold enrichment (6-mer frequency, TF over GST control)
5 | TTGTAT | 1.28 fold enrichment (6-mer frequency, TF over GST control) | 1.37 fold enrichment (6-mer frequency, TF over GST control) | 1.4 fold enrichment (6-mer frequency, TF over GST control) | 1.41 fold enrichment (6-mer frequency, TF over GST control) | 1.21 fold enrichment (6-mer frequency, TF over GST control) | 1.35 fold enrichment (6-mer frequency, TF over GST control) | 1.41 fold enrichment (6-mer frequency, TF over GST control) | 1.25 fold enrichment (6-mer frequency, TF over GST control)
6 | AATTGC | 1.43 fold enrichment (6-mer frequency, TF over GST control) | 1.35 fold enrichment (6-mer frequency, TF over GST control) | 1.37 fold enrichment (6-mer frequency, TF over GST control) | 1.27 fold enrichment (6-mer frequency, TF over GST control) | 1.38 fold enrichment (6-mer frequency, TF over GST control) | 1.38 fold enrichment (6-mer frequency, TF over GST control) | 1.35 fold enrichment (6-mer frequency, TF over GST control) | 1.43 fold enrichment (6-mer frequency, TF over GST control)
7 | AAATTG | 1.3 fold enrichment (6-mer frequency, TF over GST control) | 1.29 fold enrichment (6-mer frequency, TF over GST control) | 1.22 fold enrichment (6-mer frequency, TF over GST control) | 1.19 fold enrichment (6-mer frequency, TF over GST control) | 1.25 fold enrichment (6-mer frequency, TF over GST control) | 1.22 fold enrichment (6-mer frequency, TF over GST control) | 1.28 fold enrichment (6-mer frequency, TF over GST control) | 1.34 fold enrichment (6-mer frequency, TF over GST control)
8 | CCGCAT | 1.46 fold enrichment (6-mer frequency, TF over GST control) | 1.6 fold enrichment (6-mer frequency, TF over GST control) | 1.56 fold enrichment (6-mer frequency, TF over GST control) | 1.64 fold enrichment (6-mer frequency, TF over GST control) | 1.44 fold enrichment (6-mer frequency, TF over GST control) | 1.75 fold enrichment (6-mer frequency, TF over GST control) | 1.57 fold enrichment (6-mer frequency, TF over GST control) | 1.59 fold enrichment (6-mer frequency, TF over GST control)

From publication PMC7862700, “An all-to-all approach to the identification of sequence-specific readers for epigenetic DNA modifications on cytosine”
